# Rows were chosen to be rich in hits. Some 4.4% of all compounds tested hit in one or more screens of this group.
# D1 potentiator – potentiators of human D1 dopamine receptor; P21728; HEK293 TREx D1 cells, calcium flux, dopamine EC20 potentiation; potentiation, % at 10 µM; hit rate 0.036% among 360,000; in the data active = potentiation above about 30%; note: 0% is about no effect
# TRHR agonist – agonists of human TRH receptor | P34981 | TRHR cells, calcium flux fluo-8, FDSS agonist mode | activation, % at 2 µM | hit rate 0.18% among 360,000; note: 0% is about no effect
# Target sequence (P34981 whole entry, looked up): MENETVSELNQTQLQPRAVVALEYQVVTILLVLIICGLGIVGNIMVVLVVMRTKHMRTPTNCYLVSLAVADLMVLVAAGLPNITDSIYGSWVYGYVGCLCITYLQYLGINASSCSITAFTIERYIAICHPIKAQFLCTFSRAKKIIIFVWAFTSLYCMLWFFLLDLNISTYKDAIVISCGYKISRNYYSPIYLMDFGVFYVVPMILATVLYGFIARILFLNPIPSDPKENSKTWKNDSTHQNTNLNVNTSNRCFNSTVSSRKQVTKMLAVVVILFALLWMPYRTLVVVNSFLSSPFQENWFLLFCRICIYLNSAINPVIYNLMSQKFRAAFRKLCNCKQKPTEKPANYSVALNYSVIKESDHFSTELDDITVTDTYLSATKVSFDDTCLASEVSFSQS
#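 TRHR-expressing cells loaded with fluo-8 calcium dye; 23 nL library compound pin-transferred, kinetic FDSS fluorescence (Ex 480/Em 530) recorded about 180 s for agonist-induced calcium release, before a 10 nM TRH EC20 addition for potentiator mode.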
# D1 antagonist – blocks dopamine activation of the human D1 receptor; activity change, negative = inhibition, % at 10 µM; AID 504652; hit rate 3.2% among 360,000; HEK293 TREx D1 cells, calcium flux, dopamine EC80; stronger effect = lower value; in the data active = activity change below about -30%; note: % is set by controls: 0 for no effect and ±100 for the full control effect
#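 Allosteric or orthosteric antagonism assessed as attenuation of the calcium response to EC80 dopamine, added 180 s after compound, in induced HEK293 Trex D1 cells loaded with no-wash calcium dye.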
# D1 ag – agonists of human D1 dopamine receptor; activation, % at 2 µM; HEK293 T-REx D1 cells, calcium flux, agonist mode; AID 504660; P21728; hit rate 1% among 360,000; note: 0% is about no effect
#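 Inducible HEK293 T-REx D1 cells, force-coupled to calcium signalling, were plated at 4000 cells/well with tetracycline and held overnight at 30 C. After no-wash calcium dye loading, compound-evoked calcium rise over 180 s flagged agonists.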
# USP1 inh – blocks the human USP1/UAF1 deubiquitinase complex; recombinant USP1/UAF1, Ub-Rhodamine cleavage fluorescence; Potency, µM (titrated, usually from 57.1 µM), without a hit: at the highest dose activity change, negative = inhibition, most hits filed as inhibitors; hit rate 0.23% among 390,000; active = well fitted inhibition curve with a large enough effect; inconclusive = small, poorly fitted or top-dose-only effect; inactive = no such curve, though single readings can be large or run the other way; note: potency is the fitted concentration of half-maximal effect; % is set by controls: 0 for no effect and ±100 for the full control effect; nearly all actives have a fitted effect of over 60% in size
#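 High-throughput fluorogenic screen: 1nM USP1/UAF1 complex, Ub-Rho substrate 150nM final, 50mM HEPES pH 7.8 with 0.5mM EDTA, 0.1 mg/ml BSA, 1mM TCEP and 0.01% Tween-20.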
# TRHR PAM – TRH receptor (human) allosteric enhancement; P34981; TRHR cells, fluo-8 calcium fluorescence, EC20 TRH enhancement; enhancement, % at 2 µM; hit rate 0.66% among 360,000; in the data active = enhancement above about 30%; note: 0% is about no effect
#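 Enhancer read-out: after compound pinning and an initial kinetic agonist-mode read, an EC20 of TRH (10 nM final) was injected and fluo-8 calcium signal (Ex 480/Em 530) followed at 1 s/cycle for 100 cycles in TRHR-expressing cells.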
# The depositor's hits bear a star; ? = inconclusive; / = no result given. Cut-off read from the data, not from the text of the source, unless noted: active = activation above about 30%; inactive = the rest.
SMILES,D1 potentiator,TRHR agonist,D1 antagonist,D1 ag,USP1 inh,TRHR PAM
CC(=O)Nc1ccc(C2=NNC(=Nc3cccc(S(=O)(=O)N(C)C)c3)SC2)cc1,1.4,0.0,4.2,3.3,10µM*,0.0
CCOc1ccc(-c2c(C)nn3c(C)c(C(=O)NCc4ccc(C)o4)cnc23)cc1OCC,-7.5,0.4,-33.6*,5.5,9.6%,-3.8
CC(=O)COc1ccc2cc(-c3ccccc3)c(=O)oc2c1,-3.2,-0.1,-13.2,8.6,-31.0%,-7.1
CC1(C)CC(=O)C2=C(C1)c1c(ccc3ccccc13)NC2c1ccco1 (centres undefined),30.3*,-1.0,-10.8,-1.4,6.6%,-3.3
COc1ccc(CNC(=O)c2ccc(-c3nc(CSc4ccccc4)c(C)o3)cc2)cc1,-1.1,0.6,7.6,1.3,-15.0%,-0.6
N#CCCCSc1nnnn1-c1cccc(Cl)c1,2.9,-0.5,-36.8*,0.4,-8.7%,6.4
CCOc1ccc(-c2nnc(SCC(=O)Nc3ccccc3C(F)(F)F)o2)cc1,0.8,0.2,3.9,2.7,-11.3%,0.1
CCCc1nc2ccccc2c(C(=O)OCC(=O)Nc2cccc(S(=O)(=O)N3CCOCC3)c2)c1CC,-7.2,1.7,-33.6*,8.2,-12.3%,-1.5
N#Cc1sc2nc(-c3ccccc3)cc(-c3ccco3)c2c1N,-5.6,0.8,2.4,12.5,3.98µM*,-1.5
Cc1ccc(C(=O)CSc2nnc3ccc4ccccc4n23)cc1,-1.4,0.0,-10.7,-0.4,-3.8%,-1.7
Cc1ccc(-c2nn(-c3ccccc3)cc2/C=N/O)cc1,37.9*,-0.5,-1.0,58.5*,-16.6%,5.5
O=C(NCCc1ccc(Cl)cc1)C(=O)NCC(c1ccco1)S(=O)(=O)c1ccc(Cl)cc1 (centres undefined),-4.7,0.1,/,7.6,-2.0%,-7.4
Cn1ncc(-c2ccno2)c1C(=O)O,-0.3,0.3,-6.3,37.4*,1.9%,2.4
COc1ccc(-c2cc(C(F)(F)F)n3nc(C)c(-c4ccccc4)c3n2)cc1OC,2.2,0.6,-1.1,0.0,-25.7%,10.2
CCOc1ccc(-n2c(Cc3ccccc3)nnc2SCc2nc(-c3ccccc3C)no2)cc1,-1.2,5.1,-1.2,31.6*,-14.7%,-14.0
COc1ccc(/C=C/C(=O)Nc2cccc(F)c2)cc1,-1.1,-1.0,8.5,-1.4,?,-0.8
Cc1ccc(-n2c(=O)c3sc4ccccc4c3n(CC(=O)NC3CCCC3)c2=O)cc1C,0.5,0.8,-44.7*,3.0,-7.0%,-6.6
CNC(=S)N1N=C(c2ccc(Br)cc2)CC1c1ccc(OC)cc1 (centres undefined),4.7,0.7,13.2,3.4,-25.1%,-2.5
Cc1cccc(/C=N/NC(=O)c2ccc(NC(=O)c3ccc(F)cc3)cc2)n1,-8.3,-0.3,-51.0*,-3.5,-17.3%,-2.4
CCOc1ccc(CCNC(=O)c2ccc3c(c2)nc2n3CCOC2)cc1OCC,-1.4,-0.2,-7.4,0.4,1.1%,-3.8
CCOC(=O)c1cc(S(=O)(=O)N2CCN(c3cc(C)ccc3C)CC2)[nH]n1,-2.0,-1.0,-17.1,7.0,-24.8%,-2.3
O=[N+]([O-])c1cc(Cl)ccc1N1CCCCC1,-5.4,-0.8,-5.2,-0.7,-1.7%,4.2
COc1ccc(Cn2c(C)nc3ccc([N+](=O)[O-])cc3c2=O)cc1,-5.7,0.3,-30.2*,11.6,-20.2%,-13.3
CCN(CCNCC(O)COc1ccccc1C(C)C)c1cccc(C)c1 (centres undefined),14.1,2.0,-27.4,56.0*,-24.4%,3.6
COc1ccc(NS(=O)(=O)c2cccc(NC(=O)c3cnccn3)c2)cc1Br,-3.0,0.2,-31.2*,7.4,-27.7%,-0.6
SMILES,D1 potentiator,TRHR agonist,D1 antagonist,D1 ag,USP1 inh,TRHR PAM
Cc1cc(C)c([N+](=O)[O-])cc1-c1ccc(/C=N/c2c(-c3ccco3)nc3ccccn23)o1,1.0,1.5,-49.5*,1.7,-21.7%,-1.4
Cc1ccc2oc(=O)c3cc(C(=O)N4CCN(c5ccccc5)CC4)sc3c2c1,-2.5,0.0,5.8,-0.7,-15.7%,4.5
Cc1ccc(Cl)cc1N1CCN(C(=O)c2cc3c(=O)n(C)c4ccccc4c3n2C)CC1,/,2.3,-36.1*,2.7,-16.6%,-1.9
O=C1C2=C(C(=O)c3ccccc31)C1O[C@](c3ccsc3)(Cc3ccccc31)O2,-7.5,-0.2,3.2,0.5,/,-3.8
Cc1cc2ccccc2n1-c1ccc(C(=O)N2CCCCC2)s1,0.8,-0.1,3.9,5.5,-18.4%,-6.6
CC(Sc1nnc(-c2ccc(Cl)cc2Cl)n1Cc1ccccc1)C(=O)Nc1nccs1 (centres undefined),1.8,-1.8,-45.6*,0.1,?,0.2
COc1ccc(-n2ccnc2SCC(=O)Nc2cccc(OC)c2)cc1,-3.9,0.1,-18.0,7.9,-17.4%,1.2
Cc1cc(C)c(NC(=O)CSc2ncc3c(n2)-c2cc(Cl)ccc2N(C)S3(=O)=O)c(C)c1,-2.8,-0.8,14.5,1.3,6.0%,2.6
Cc1ccc(CNC(=O)c2sc3nc4n(c(=O)c3c2C)CCCC4)cc1,-4.2,8.3,-25.6,28.0,-11.7%,-1.9
O=C(CSc1n[nH]c(-c2ccc(F)cc2)n1)NCc1ccccc1Cl,-0.8,-1.2,-5.5,2.9,-10.5%,1.4
COC(=O)Cc1cc(=O)[nH]c(/N=C(\N)Nc2ccc(C)cc2C)n1,-9.2,-0.3,-31.9*,5.4,-9.7%,16.9
Cc1cccc(NC(=O)c2cc3c([nH]c2=O)CC(c2ccccc2)CC3=O)c1 (centres undefined),-0.3,3.6,-6.4,2.4,-1.7%,2.1
CCCC(=O)Nc1nc2ccc(NC(=O)c3ccc(Br)o3)cc2s1,-3.5,-0.2,8.8,2.0,-6.3%,-3.2
COc1ccc(/C=C/CN2CCC(CO)(Cc3ccccc3Cl)CC2)cc1,3.1,3.1,-0.5,109.5*,-17.1%,-8.7
O=C(NCCc1nc2ccccc2n1Cc1ccccc1F)c1ccc(F)cc1,-4.3,-0.3,-35.8*,9.6,-23.0%,-9.3
O=C(CCc1ccccc1)NC(NC(=S)Nc1ccc(Cl)cc1)C(Cl)(Cl)Cl (centres undefined),-5.9,0.1,-35.6*,8.8,-19.0%,0.3
CCN(CC(=O)Nc1cc(C)nn1-c1nc(C)cc(C)n1)Cc1ccccc1,-5.2,-0.9,-0.2,0.0,0.9%,32.9*
N#Cc1ccc2c(c1)C[C@]1(c3ccsc3)OC3=C(C(=O)OC4(CCCCC4)C3)C2O1,6.3,0.5,-32.0*,1.1,/,-10.0
Cc1nn(C)c(=O)n1-c1ccccc1,5.1,0.6,5.6,2.0,-7.5%,-2.7
CCOC(=O)c1cccc(NC(=O)CCc2nc(-c3ccccc3F)no2)c1,-2.1,0.3,0.8,10.4,-8.4%,-2.4
